Data on eight molecules can be found in PubChem BioAssay (NCATS).

Each structure is given as a SMILES string. Where “and” joins values, the source holds several entries; their conditions need not be identical. Equal values may be shown once. Records with an inconclusive call do not appear. Calls of active or inactive are those of the source. Unless noted, the call rests on the fitted dose curve; in most records, active means well fitted curve in the direction sought with a large enough effect; inconclusive means small, poorly fitted or top-dose-only effect, or another doubt; inactive means no such curve, though single readings can be large; an effect the other way counts as inactive or inconclusive.

Test [1] concerns the target Cytochrome P450 1A2 (Homo sapiens) (UniProt P05177). Description: p450-cyp1a2 (AID 410; calls by dose curve; further: potency means the concentration at half of the fitted maximal effect). The method in brief:
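Human CYP1A2 (20nM) demethylated Luciferin-ME at its Km (100uM) in 100mM KPO4. After 10 min compound preincubation, NADPH regeneration ran the reaction 60 min at room temperature. Luciferin was read by luminescence, normalized to 57 uM furafylline.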

A short description of test [2]: Stat Signaling Pathway (AID 446; active means well fitted curve in either direction with a large enough effect, not every such curve was filed as active;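 further: ME-180 cervical cancer cells given 40 pM IL-6 alongside compound; SIE-controlled beta-lactamase reporter measured as 460/530 nm FRET emission ratio; on the % scale 0 is the no-effect control and ±100 the full control effect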). Conditions: ME-180 SIE beta-lactamase reporter, IL-6 stimulated, 5 h; at 7.69 µM (top of the series) unless noted. The method in brief:
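ME-180 cells carrying a SIE-driven beta-lactamase reporter are stimulated with 40 pM IL-6 for 5 h at 37C in the presence of compound. The 460/530 nm FRET substrate ratio is read after 2.5 h at RT. Data are normalised to 300 pM IL-6 and to 125 nM JAK inhibitor controls.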

The target of test [3] is Glucocorticoid receptor (Homo sapiens) (UniProt P04150). Description: GR-GFP Redistribution (AID 450;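 active means compounds whose dose series gives a full or clear partial fitted curve of increased nuclear translocation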; further: potency means the concentration at half of the fitted maximal effect). Conditions: U2OS GR-GFP nuclear translocation, laser cytometry, 2 h.
The target is the same in test [4]. Briefly: GR-EFC Redistribution (AID 451; calls by dose curve; further: potency means the concentration at half of the fitted maximal effect). The settings on record: CHO-K1 GR-EFC translocation, beta-gal luminescence, 2 h. The method in brief:
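CHO-K1 cells stably expressing nuclear-localized β-gal enzyme acceptor and GR fused C-terminally to the enzyme donor fragment; ligand-driven nuclear translocation restores β-gal by complementation. Compounds titrated up to 46 uM final, 2 h at 37 °C; luminescence read.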

Test [5] addresses Mitogen-activated protein kinase 10 (Mus musculus) (UniProt Q61831). Briefly: JNK3 AlphaScreen Assay (AID 530; active means well fitted curve in either direction with a large enough effect, not every such curve was filed as active;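 further: kinase came from lysate of stimulated human HepG2 cells; signal reports phosphorylation of biotinylated GST-cJun 1-79 at Ser73 with 10 µM ATP; on the % scale 0 is the no-effect control and ±100 the full control effect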). The method in brief:
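JNK3 came from HepG2 lysates pre-activated with IL-1beta and TNF-alpha and phosphorylated biotinylated GST-cJun (1-79) at 10 uM ATP, pH 7.6, room temperature. Compounds were titrated. AlphaScreen signal used anti-phospho-cJun (Ser73) antibody.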
(In general: Bead proximity is the source of the signal in Alpha formats.)

The target of test [6] is 3',5'-cyclic-AMP phosphodiesterase 4B (Homo sapiens) (UniProt Q07343). Briefly: qHTS Assay for Inhibitors of PDE-IV (AID 607; active means well fitted activation curve with a large enough effect in the main read-out, with a control signal flat, not every such curve was filed as active; further: % of control where 0% means no effect). Summed up: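 HEK293 ACTOne cells with CNG channel (1000/well), endogenous PDE4; membrane potential dye, compounds up to 22.9 uM final. Fluorescence Ex 535/Em 590; RO 20-1724 (100 uM final) as reference.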
For orientation: Quantitative high-throughput screening tests each substance at several concentrations.

For test [7], the target named is Cytochrome P450 3A4 (Homo sapiens) (UniProt P08684). Briefly: qHTS Assay for Activators of Cytochrome P450 3A4 (AID 885). Further: nearly all actives have a fitted effect of over 65% in size. Further: potency means the concentration at half of the fitted maximal effect. The method in brief: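 Human CYP3A4 (20 nM) with Luciferin-PPXE at 25 uM (its KM) in 200 mM KPO4; 10 min compound preincubation, then NADPH regeneration and 60 min reaction at RT. Luciferin read by luminescence; normalized to 57 uM ketoconazole full inhibition.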

Test [8] has the same target. Description: qHTS Assay for Inhibitors and Substrates of Cytochrome P450 3A4 (AID 884). Further: nearly all actives have a fitted effect of over 50% in size. Further: potency means the concentration at half of the fitted maximal effect. The method in brief:
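20 nM human CYP3A4 with 25 uM Luciferin-PPXE (at KM) in 200 mM KPO4, preincubated 10 min with compound; NADPH regeneration started a 60 min RT reaction. Luciferin detected by luminescence, normalized to 57 uM ketoconazole as full inhibition.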

Test [9] in a line: AP1 Signaling Pathway (AID 357; active means well fitted curve in either direction with a large enough effect, not every such curve was filed as active; further: on the % scale 0 is the no-effect control and ±100 the full control effect). Conditions: ME-180 (cervical carcinoma) AP-1-bla reporter, EGF-induced, beta-lactamase ratio, 5 h; at 7.69 µM (top of the series) unless noted. The method in brief: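 Cells are seeded overnight, exposed to compound titrations and an EC50 level of EGF for 5 hours at 37 °C, then loaded with CCF4 dye for 2.5 hours. Beta-lactamase activity under the AP-1 element is read as a blue/green ratio.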

Test [10] is described as follows: NFAT Signaling Pathway (AID 444; active means well fitted curve in either direction with a large enough effect, not every such curve was filed as active;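 further: carbachol stimulus at about its EC50 of 1 µM final; on the % scale 0 is the no-effect control and ±100 the full control effect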). The settings on record: Jurkat NFAT-bla M1, carbachol, beta-lactamase ratio, 5 h; at 7.69 µM (top of the series) unless noted. The method in brief:
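Jurkat cells carrying an NFAT-driven β-lactamase reporter and co-transfected muscarinic M1 receptor were treated with compound plus carbachol (1 uM final, an EC50 level) for 5 h at 37 °C. CCF4 loading followed for 1 h at RT; 460/530 nm ratio gave %activity.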

A short description of test [11]: Confirmation and Secondary Assay for Modulators of Hemoglobin Beta Chain Splicing at IVS2 705 locus (AID 930).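 Further: HeLa cells stably expressing the EGFP-705 splicing reporter; GFP fluorescence per well restored by corrected splicing of the IVS2-705 intron in EGFP; % of control where 0% means no effect.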 Summed up:
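Assay measures total GFP intensity per well in HeLa EGFP-705 cells after 2 days with compound; mis-splicing normally truncates EGFP, so fluorescence indicates corrected splicing.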

Test [12] can be described thus: qHTS Assay for Lipid Storage Modulators (AID 1519; calls by dose curve). The settings on record: Drosophila S3 cells, BODIPY lipid droplet/cell ratio, laser cytometry, cells loaded with oleic acid. The method in brief:
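Cells seeded at 5,000 per well were treated with compounds over a concentration series and loaded with oleic acid (400 uM, as added). Lipid droplet fluorescence (488 nm excitation, 500-530 nm channel) was read by laser-scanning cytometry and normalized to 20 uM Triacsin C.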

Test [13] concerns the target Ubiquitin carboxyl-terminal hydrolase 1 (Homo sapiens) (UniProt O94782). Briefly: Inhibitors of USP1/UAF1: Pilot qHTS (AID 504865). Further: nearly all actives have a fitted effect of over 35% in size. Further: potency means the concentration at half of the fitted maximal effect. Summed up: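 In 50mM HEPES pH 7.8 containing 0.5mM EDTA, 1mM TCEP, 0.1 mg/ml BSA and 0.01% Tween-20, 1nM USP1/UAF1 is exposed to compound for 15 min, then Ub-Rho (150nM final) is added and fluorescence is read over time.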
The target of test [14] is Lysosomal acid glucosylceramidase (Homo sapiens) (UniProt P04062). Description: Glucocerebrosidase-p2 (AID 348; in the data active means potency below about 10 µM; further: potency means the concentration at half of the fitted maximal effect). The settings on record: purified GBA, blue fluorogenic substrate, 40 min. The method in brief:
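Compounds titrated from 0.6 nM upwards against 0.2 nM enzyme in pH 5.9 citric acid/KH2PO4, taurocholate, tween-20; blue fluorogenic substrate 80 uM, 40 min room temperature, stopped and read Ex 365/Em 440 for AC50.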

A short description of test [15]: Confirmation and Secondary Assay for Modulators of Hemoglobin Beta Chain Splicing at IVS2 654 locus (AID 910).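 Further: per-well total GFP intensity by laser scanning cytometry after 2-day treatment; % of control where 0% means no effect.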 Summed up:
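HeLa cells stably carrying EGFP interrupted by mutant beta-globin IVS2-654 intron (CMV-driven) were treated with compound for 2 days at 37C; corrected splicing was scored as total peak GFP intensity per well (488 nm excitation, 500-520 nm emission).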

For test [16], the target named is Rap guanine nucleotide exchange factor 3 (Homo sapiens) (UniProt O95398). Briefly: Confirmatory qHTS for antagonist of cAMP-regulated guanine nucleotide exchange factor 3 (EPAC1) (AID 1645880). Further: nearly all actives have a fitted effect of over 55% in size. Further: potency means the concentration at half of the fitted maximal effect.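 On activity, negative = inhibition: plate controls were DMSO only for no effect and full effect of the ATA control for full effect.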 Summed up:
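Nucleotide exchange uses 100 nM EPAC1, 250 nM RAP1B-BODIPY-GDP and 50 uM GDP, with compounds in a concentration-titration series. After 5 min at room temperature, fluorescence (480 nm ex/540 nm em) is read every 5 min for 30 min. Data are normalized to control ATA and DMSO.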

Test [17] shares this target. Description: Confirmatory qHTS for agonist of cAMP-regulated guanine nucleotide exchange factor 3 (EPAC1) (AID 1645881).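 Further: EPAC1 catalysed release of BODIPY-GDP from Rap1B seen as fluorescence loss; 100% = effect of cAMP agonist control; nearly all actives have a fitted effect of over 75% in size.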
In test [18] the target is Rap guanine nucleotide exchange factor 4 (Homo sapiens) (UniProt Q8WZA2). Briefly: Confirmatory qHTS for agonist of cAMP-regulated guanine nucleotide exchange factor 4 (EPAC2) (AID 1645884).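 Further: nucleotide exchange releases bodipy-GDP from Rap1 and this lowers its fluorescence; on the % scale 0 is the no-effect control and ±100 the full control effect; nearly all actives have a fitted effect of over 65% in size.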
Test [19] shares this target. Description: Confirmatory qHTS for antagonist of cAMP-regulated guanine nucleotide exchange factor 4 (EPAC2) (AID 1645885). Further: on the % scale 0 is the no-effect control and ±100 the full control effect; nearly all actives have a fitted effect of over 25% in size.
[20] abbreviates: measured here: cell count channel max response.
Setting [21] is: measured here: lipid channel max response.

Sequence of Cytochrome P450 1A2 (Homo sapiens) (P05177 whole entry, looked up): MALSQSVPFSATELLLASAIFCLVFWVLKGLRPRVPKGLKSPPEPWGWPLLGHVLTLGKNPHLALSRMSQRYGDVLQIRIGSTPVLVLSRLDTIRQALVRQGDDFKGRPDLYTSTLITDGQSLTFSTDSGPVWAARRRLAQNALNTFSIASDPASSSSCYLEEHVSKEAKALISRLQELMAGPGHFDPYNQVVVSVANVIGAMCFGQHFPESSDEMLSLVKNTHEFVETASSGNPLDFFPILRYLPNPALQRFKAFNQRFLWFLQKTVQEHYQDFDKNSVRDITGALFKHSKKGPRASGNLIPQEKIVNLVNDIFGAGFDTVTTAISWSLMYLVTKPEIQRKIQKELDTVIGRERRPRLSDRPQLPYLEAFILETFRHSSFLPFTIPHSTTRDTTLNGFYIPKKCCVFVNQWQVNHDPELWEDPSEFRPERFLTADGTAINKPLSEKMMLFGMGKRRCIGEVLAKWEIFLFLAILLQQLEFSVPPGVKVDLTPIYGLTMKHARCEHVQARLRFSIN
Sequence of Cytochrome P450 3A4 (Homo sapiens) (P08684 whole entry, looked up): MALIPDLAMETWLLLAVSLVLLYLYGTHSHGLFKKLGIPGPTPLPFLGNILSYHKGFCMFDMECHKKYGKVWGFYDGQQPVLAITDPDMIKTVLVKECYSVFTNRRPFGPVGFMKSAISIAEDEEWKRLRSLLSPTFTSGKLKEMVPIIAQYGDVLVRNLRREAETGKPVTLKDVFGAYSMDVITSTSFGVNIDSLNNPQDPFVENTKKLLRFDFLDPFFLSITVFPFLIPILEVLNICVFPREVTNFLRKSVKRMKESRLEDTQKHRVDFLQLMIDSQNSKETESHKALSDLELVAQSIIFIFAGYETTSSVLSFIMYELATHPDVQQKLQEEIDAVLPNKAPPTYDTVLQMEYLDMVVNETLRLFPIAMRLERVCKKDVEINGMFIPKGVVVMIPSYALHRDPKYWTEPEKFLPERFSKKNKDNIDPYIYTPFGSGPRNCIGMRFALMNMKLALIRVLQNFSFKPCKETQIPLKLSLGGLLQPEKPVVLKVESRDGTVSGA
Sequence of Rap guanine nucleotide exchange factor 3 (Homo sapiens) (O95398 whole entry, looked up): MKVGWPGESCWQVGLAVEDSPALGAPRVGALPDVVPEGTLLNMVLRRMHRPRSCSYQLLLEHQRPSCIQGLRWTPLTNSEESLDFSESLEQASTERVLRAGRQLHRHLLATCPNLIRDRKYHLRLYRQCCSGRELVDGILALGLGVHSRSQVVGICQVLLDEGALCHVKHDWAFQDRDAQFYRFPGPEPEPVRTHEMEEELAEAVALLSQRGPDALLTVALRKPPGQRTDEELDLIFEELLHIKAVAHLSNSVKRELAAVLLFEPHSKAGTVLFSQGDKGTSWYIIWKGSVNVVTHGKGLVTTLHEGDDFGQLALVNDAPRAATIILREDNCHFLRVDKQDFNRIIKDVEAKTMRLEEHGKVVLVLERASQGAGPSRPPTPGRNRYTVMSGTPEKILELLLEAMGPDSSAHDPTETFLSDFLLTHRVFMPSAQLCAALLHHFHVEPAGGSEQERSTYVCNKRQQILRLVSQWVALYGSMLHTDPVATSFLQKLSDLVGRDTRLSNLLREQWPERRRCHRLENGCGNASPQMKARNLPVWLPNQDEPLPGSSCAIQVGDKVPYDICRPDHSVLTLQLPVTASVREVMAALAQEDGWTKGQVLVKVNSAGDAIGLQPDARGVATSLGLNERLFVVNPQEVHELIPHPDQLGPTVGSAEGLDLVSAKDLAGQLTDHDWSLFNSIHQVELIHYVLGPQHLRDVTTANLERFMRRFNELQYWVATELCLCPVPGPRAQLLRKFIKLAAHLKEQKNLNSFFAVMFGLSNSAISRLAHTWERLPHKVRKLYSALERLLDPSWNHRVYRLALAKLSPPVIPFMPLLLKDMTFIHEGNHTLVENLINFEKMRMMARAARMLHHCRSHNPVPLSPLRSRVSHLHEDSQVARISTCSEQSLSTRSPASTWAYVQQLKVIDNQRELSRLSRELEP
Sequence of Ubiquitin carboxyl-terminal hydrolase 1 (Homo sapiens) (O94782 whole entry, looked up): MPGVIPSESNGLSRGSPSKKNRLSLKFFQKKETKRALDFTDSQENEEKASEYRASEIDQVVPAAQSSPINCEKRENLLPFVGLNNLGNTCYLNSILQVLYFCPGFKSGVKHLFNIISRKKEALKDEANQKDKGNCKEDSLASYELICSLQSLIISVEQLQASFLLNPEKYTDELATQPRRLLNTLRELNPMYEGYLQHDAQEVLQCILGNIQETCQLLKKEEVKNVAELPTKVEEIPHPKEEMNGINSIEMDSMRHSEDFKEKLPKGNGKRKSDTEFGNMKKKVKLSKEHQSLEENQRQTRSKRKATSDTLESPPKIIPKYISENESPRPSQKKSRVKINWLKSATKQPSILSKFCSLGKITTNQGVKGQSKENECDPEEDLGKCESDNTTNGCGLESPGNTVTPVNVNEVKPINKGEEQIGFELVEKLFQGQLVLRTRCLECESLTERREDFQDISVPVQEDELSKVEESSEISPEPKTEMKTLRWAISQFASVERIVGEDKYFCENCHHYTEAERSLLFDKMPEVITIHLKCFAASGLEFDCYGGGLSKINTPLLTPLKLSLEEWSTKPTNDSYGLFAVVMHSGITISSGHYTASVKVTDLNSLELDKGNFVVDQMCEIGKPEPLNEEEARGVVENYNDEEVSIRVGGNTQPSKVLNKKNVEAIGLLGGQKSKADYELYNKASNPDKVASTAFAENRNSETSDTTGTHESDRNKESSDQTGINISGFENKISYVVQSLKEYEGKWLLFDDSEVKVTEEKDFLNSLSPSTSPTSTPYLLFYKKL
Sequence of 3',5'-cyclic-AMP phosphodiesterase 4B (Homo sapiens) (Q07343 whole entry, looked up): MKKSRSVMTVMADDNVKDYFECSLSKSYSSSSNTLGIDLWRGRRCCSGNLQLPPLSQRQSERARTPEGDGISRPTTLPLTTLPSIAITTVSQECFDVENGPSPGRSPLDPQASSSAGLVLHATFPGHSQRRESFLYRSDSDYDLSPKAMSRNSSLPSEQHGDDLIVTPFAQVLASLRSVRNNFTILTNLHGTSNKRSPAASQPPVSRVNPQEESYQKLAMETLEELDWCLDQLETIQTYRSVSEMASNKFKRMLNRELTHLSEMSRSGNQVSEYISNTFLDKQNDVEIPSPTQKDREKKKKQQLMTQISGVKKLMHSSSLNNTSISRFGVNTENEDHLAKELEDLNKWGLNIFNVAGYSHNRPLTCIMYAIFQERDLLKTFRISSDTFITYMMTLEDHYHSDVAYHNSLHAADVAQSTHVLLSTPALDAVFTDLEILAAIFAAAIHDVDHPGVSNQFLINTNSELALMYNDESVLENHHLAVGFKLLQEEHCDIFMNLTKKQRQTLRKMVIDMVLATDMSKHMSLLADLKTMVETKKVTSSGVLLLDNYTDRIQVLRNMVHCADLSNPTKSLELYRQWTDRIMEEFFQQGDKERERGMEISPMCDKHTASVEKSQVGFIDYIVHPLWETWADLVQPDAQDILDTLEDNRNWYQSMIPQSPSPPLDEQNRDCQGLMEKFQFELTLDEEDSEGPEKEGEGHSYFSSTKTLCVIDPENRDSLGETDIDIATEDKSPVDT
Sequence of Glucocorticoid receptor (Homo sapiens) (P04150 whole entry, looked up): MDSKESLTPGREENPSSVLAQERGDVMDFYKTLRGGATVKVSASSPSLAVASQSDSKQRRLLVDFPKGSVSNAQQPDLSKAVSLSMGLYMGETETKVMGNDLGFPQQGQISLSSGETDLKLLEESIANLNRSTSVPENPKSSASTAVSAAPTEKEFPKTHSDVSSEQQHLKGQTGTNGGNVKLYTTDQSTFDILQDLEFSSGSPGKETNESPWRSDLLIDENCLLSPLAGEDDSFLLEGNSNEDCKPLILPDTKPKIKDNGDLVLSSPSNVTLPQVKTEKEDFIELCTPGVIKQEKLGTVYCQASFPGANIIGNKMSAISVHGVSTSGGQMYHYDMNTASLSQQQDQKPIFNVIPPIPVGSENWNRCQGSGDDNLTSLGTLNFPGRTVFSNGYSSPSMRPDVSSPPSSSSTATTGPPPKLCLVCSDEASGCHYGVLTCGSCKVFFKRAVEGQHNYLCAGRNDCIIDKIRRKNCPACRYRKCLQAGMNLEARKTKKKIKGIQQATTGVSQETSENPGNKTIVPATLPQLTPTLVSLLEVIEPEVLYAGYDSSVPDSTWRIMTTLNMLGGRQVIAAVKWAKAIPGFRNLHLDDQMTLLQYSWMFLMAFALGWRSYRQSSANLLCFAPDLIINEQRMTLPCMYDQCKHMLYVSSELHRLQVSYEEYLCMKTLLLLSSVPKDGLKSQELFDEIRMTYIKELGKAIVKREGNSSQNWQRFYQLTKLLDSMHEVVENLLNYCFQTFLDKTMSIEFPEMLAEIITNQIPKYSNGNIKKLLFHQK
Sequence of Lysosomal acid glucosylceramidase (Homo sapiens) (P04062 whole entry, looked up): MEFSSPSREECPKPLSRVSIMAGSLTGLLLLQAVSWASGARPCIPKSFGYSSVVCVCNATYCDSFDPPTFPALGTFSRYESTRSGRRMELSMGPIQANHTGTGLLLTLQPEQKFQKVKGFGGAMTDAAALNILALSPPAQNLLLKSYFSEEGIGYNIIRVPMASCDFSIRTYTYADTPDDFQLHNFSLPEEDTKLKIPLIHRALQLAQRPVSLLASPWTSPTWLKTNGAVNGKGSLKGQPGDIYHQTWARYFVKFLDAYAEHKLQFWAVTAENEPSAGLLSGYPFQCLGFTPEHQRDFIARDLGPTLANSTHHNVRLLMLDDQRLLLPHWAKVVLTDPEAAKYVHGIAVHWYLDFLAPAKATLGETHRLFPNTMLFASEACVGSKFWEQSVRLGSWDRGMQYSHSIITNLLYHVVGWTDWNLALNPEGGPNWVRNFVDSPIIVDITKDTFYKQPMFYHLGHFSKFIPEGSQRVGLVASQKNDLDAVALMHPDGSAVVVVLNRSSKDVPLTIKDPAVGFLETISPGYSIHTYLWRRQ

Turning to `COc1cccc(Nc2ncc3nc(-c4ccc(Cl)cc4)c(=O)n(CCC#N)c3n2)c1`, the Potency in test [1] was 5.01 µM (active); in test [3], > 9.22 µM (inactive); in test [4], > 46 µM (inactive). In addition, the activity, negative = inhibition in test [2] is -26.2% (inactive). Moreover, the Potency entry in test [5], in [6] and in test [7] was “inactive” each time.
For the molecule `CC[C@@H]1Cn2c(c3nc(-c4ccccc4)nc-3n(C)c2=O)N1`, the Potency result in [8] is “inactive”. The Potency in [7] is 12.6 µM (active).
For the molecule `COc1cc2c(cc1OC)C(=O)Cc1ccc3c(c1CN(C)CC2)OCO3`, the Potency entry in test [1], in test [5], in test [6] and in test [8] was “inactive” throughout. Also, the Potency in test [3] and in test [4] was > 46 µM (inactive) in each case.
Turning to `CCCC[P+](CCCC)(CCCC)Cc1ccc(NC(=O)[C@@H](Cc2ccc3ccccc3c2)NC(=NC2CCCCC2)NC2CCCCC2)cc1`, the Potency in test [1] was 31.6 µM (active); in [3], > 46 µM (inactive); in test [4], > 46 µM (inactive).
As for `O=c1ccc2cc(O)c(O)cc2o1`, the activity change, negative = inhibition in test [9] is 12.2% [at 17.2 µM] (inactive); in test [10], 28.9% [at 17.2 µM] (inactive); in test [12] (at 25.7 µM (top of the series)), -3.37% (inactive); in [12] (at 57.5 µM (top of the series)) it was -7.91% (inactive). In addition, the Potency in [3] and in test [4] was > 20.6 µM (inactive) throughout. The Potency entry in [5], in test [6], in test [8] and in test [13] was “inactive” throughout. The molecule was classed as inactive in test [11]. Besides, the max response is -16.4% and -4.98% in [12] (setting [20]); -18.9% and -8.28% in [12] (setting [21]).
Regarding `COc1ccccc1CNc1ncnc2ccc(-c3cccnc3)cc12`, the Potency in test [14] was > 11.4 µM (inactive); in test [1], 0.316 µM (active); in test [3], > 46 µM (inactive); in test [4], > 46 µM (inactive); in test [8], 2 µM (active). Also, the activity change, negative = inhibition was 12.3% (inactive) in test [10] and 3.28% (inactive) in test [12] (at 57.5 µM (top of the series)). Also, the activity, negative = inhibition in [2] was -17.2% (inactive). Besides, the Potency entry in test [5], in test [7], in test [15], in test [16], in test [17] and in [18] was “inactive” each time. Moreover, the call in test [11] was inactive. The max response in test [12] (setting [20]) was -9.63%; in test [12] (setting [21]), -6.23%.
Take `O=c1c(-c2ccccc2)coc2cc(O)cc(O)c12`: the Potency is 20 µM (active) in [8], 56.2 µM (active) in test [13] and 44.4 µM (active) in [16]. Besides, the Potency entry in [7], in test [15], in test [17], in test [18] and in test [19] was “inactive” each time. Also, the molecule was classed as inactive in test [11]. In addition, the activity change, negative = inhibition in test [12] (at 57.5 µM (top of the series)) is 13.9% (inactive). In addition, the max response was -5.73% in [12] (setting [20]) and 7.42% in test [12] (setting [21]).
Turning to `C#C[C@]1(OC(C)=O)CCC2C3CCC4=CC(=O)CCC4C3CC[C@]21C` (stereo not given in full), the Potency entry in test [7], in test [15], in [13], in test [16], in test [17] and in test [18] was “inactive” throughout. Besides, in test [11], the molecule was called inactive. Moreover, the activity change, negative = inhibition in [12] (at 57.5 µM (top of the series)) was -18.5% (inactive). Also, the max response was -10.7% in test [12] (setting [20]) and -26.2% in test [12] (setting [21]).
